Among the data in ChEMBL document CHEMBL3988442, “University of Dundee, Small-Polar-MMV Screening Library” (2021) are Percent Effect values, retold here.

Holding throughout (parameters): scale not given: direction of the effect not stated beside the values
Test [1] concerns the target Protein translocase subunit SecA (Escherichia coli (strain K12)) (UniProt P10408). Nature of the test: Assay to Identify E. coli SecA ATPase Inhibitors. It is filed as functional. Conditions: 30 µM.
Test [2] deals with T1, Ubiquitin-activating enzyme e1, putative (Leishmania donovani (strain BPK282A1)) (UniProt E9BSI1).
T1 sequence (whole entry): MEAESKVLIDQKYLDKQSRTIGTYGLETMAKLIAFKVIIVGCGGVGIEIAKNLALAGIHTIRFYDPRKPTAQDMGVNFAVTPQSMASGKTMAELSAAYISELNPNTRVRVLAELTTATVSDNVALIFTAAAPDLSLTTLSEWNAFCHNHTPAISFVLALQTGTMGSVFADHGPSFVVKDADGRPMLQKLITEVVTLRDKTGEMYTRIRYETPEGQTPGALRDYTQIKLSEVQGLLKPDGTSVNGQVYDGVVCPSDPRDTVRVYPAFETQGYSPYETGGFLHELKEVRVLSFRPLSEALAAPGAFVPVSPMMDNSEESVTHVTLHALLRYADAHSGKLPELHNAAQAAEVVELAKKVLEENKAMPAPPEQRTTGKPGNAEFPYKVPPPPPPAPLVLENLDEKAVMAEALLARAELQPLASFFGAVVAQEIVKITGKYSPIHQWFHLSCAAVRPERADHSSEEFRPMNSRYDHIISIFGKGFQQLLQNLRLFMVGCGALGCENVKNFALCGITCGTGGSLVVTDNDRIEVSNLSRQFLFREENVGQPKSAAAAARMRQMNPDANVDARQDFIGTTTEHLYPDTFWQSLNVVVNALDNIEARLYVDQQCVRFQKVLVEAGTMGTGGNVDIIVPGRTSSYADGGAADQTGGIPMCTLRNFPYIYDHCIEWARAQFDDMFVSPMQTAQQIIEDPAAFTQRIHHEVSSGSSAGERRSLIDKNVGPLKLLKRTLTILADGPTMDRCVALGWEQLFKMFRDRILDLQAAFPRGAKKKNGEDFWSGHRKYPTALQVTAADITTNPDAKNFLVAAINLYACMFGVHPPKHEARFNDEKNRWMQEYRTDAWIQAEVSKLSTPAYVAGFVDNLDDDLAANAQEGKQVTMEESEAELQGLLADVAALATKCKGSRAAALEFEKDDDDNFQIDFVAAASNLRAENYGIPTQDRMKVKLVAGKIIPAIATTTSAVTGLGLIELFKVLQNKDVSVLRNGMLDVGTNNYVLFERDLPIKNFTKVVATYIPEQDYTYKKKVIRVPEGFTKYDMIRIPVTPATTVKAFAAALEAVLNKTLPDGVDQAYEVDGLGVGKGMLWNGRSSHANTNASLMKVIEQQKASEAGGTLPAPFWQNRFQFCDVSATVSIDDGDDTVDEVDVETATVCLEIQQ
Nature of the test: Leishmania donovani Ubiquitin Activating Enzyme (LdE1). It counts as functional. The following applies: 30 µM.

For test [3], the target named is AMP-activated protein kinase, AMPK (Homo sapiens) (UniProt P54646+O43741+P54619+Q9UGJ0+Q9Y478+Q13131+Q9UGI9). Briefly: AMP-dependent Kinase enzyme assay. An in vitro enzyme assay that detects ADP turnover that is directly proportional to AMPK activity. This uses naive AMPK that is activated during the assay with MK-8722. It is filed as functional. The following applies: 30 µM.

Test [4] has as its target Sialic acid-binding Ig-like lectin 9 (Homo sapiens) (UniProt Q9Y336). Briefly: Hs-Siglec9 ALPHAscreen SOP 20170721. Conditions: 10 µM. (In Alpha technology, singlet oxygen from a donor bead excites a nearby acceptor bead.)
The subject of test [5] is Trypanosoma cruzi. Briefly: Trypanosoma cruzi phosphomannomutase and mannose-1-phosphate guanylyltransferase assay. It counts as functional. Conditions: 10 µM.
Test [6] addresses T2, Arginase-2, mitochondrial (Homo sapiens) (UniProt P78540).
T2 sequence (whole entry): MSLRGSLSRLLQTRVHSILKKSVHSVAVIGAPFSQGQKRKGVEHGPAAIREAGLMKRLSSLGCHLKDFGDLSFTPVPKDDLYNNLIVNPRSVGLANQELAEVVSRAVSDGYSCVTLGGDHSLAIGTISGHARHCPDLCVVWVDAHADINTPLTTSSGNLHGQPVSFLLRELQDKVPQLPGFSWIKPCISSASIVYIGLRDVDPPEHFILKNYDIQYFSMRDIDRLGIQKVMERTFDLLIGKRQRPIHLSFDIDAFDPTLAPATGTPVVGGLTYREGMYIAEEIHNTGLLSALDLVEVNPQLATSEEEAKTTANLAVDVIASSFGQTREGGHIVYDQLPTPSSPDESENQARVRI
Nature of the test: in vitro enzyme assay to detect the production of urea directly proportional to the activity of Arginase II. Also: in the data most compounds retested in dose-response had high values. It counts as functional. The following applies: 33.3 µM.

The target in test [7] is T3, Proteasome subunit beta (Trypanosoma cruzi) (UniProt O96673).
T3 sequence (whole entry): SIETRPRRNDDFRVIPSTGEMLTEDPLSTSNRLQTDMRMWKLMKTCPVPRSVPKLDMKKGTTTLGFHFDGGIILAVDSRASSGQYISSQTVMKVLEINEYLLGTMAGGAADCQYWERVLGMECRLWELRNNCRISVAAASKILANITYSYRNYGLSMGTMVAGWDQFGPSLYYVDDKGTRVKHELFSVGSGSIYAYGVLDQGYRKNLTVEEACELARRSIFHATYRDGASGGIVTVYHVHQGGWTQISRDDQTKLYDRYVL
Nature of the test: Trypanosoma cruzi proteasome chymotrypsin-like activity (TcProtChymo) assay. Also: in the data most compounds retested in dose-response had high values. The following applies: 9.37 µM. It is filed as functional.

The species named for test [8] is Homo sapiens. Nature of the test: To identify inhibition of the IFN signalling (Jak-Stat) pathway via expression of an eGFP reporter gene under the control of an IFN-stimulated response element (ISRE) containing MxA promoter. Conditions: 30 µM. It counts as functional. (In general: A reporter such as luciferase makes a cellular process visible.)
Test [9] addresses T4, Tyrosyl-tRNA synthetase, putative (Trypanosoma cruzi (strain CL Brener)) (UniProt Q4DSP6).
T4 sequence (whole entry): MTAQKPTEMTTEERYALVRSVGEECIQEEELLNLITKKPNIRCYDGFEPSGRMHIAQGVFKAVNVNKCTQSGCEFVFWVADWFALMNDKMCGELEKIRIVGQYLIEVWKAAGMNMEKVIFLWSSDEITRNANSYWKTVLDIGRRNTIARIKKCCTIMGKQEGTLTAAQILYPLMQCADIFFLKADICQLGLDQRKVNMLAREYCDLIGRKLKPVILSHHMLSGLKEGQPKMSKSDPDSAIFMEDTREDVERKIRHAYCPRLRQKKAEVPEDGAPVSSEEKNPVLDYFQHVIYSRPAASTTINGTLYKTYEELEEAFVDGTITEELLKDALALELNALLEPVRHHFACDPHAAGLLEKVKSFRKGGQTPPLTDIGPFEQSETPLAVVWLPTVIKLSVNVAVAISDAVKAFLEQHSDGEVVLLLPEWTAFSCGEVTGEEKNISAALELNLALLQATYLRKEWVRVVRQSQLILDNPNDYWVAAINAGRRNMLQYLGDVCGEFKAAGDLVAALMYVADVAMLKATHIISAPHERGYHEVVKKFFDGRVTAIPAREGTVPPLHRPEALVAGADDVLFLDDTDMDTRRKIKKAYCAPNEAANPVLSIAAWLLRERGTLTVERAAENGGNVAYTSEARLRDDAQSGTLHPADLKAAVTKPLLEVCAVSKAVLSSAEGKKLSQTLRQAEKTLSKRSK
Nature of the test: Trypanosoma cruzi tyrosyl tRNA synthetase (TcYRS) _High Tyrosine SOP. Also: in the data most compounds retested in dose-response had high values. It counts as functional. Conditions: 30 µM.

For test [10], the target named is T4, Tyrosyl-tRNA synthetase, putative (Trypanosoma cruzi (strain CL Brener)). Briefly: Trypanosoma cruzi tyrosyl tRNA synthetase (TcYRS) SOP. It is filed as functional. Conditions: 30 µM.
The target in test [11] is Chromo domain-containing protein 1 (Saccharomyces cerevisiae (strain ATCC 204508 / S288c) (Baker's yeast)) (UniProt P32657). Nature of the test: ScCHD-1 Enzyme Inhibition Assay. Also: in the data most compounds retested in dose-response had high values. It is filed as functional. The following applies: 30 µM.

SMILES strings stand for the structures. For some of these results: Measured potencies and affinities stand elsewhere.

Sialic acid-binding Ig-like lectin 9 (Homo sapiens), sequence (Q9Y336 whole entry): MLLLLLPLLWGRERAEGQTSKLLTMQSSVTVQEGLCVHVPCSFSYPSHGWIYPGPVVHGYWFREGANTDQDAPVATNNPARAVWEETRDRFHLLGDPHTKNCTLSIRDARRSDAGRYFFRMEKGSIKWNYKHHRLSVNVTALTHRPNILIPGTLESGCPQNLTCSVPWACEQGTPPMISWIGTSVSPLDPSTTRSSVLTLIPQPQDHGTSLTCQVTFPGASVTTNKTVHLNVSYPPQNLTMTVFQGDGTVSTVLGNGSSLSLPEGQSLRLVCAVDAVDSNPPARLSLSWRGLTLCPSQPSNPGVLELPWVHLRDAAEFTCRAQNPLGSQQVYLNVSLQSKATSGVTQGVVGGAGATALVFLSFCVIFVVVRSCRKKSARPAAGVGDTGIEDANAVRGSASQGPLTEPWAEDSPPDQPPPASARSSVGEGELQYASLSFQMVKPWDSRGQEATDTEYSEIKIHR
Chromo domain-containing protein 1 (Saccharomyces cerevisiae (strain ATCC 204508 / S288c) (Baker's yeast)), sequence (P32657 whole entry, the tested form may be a part): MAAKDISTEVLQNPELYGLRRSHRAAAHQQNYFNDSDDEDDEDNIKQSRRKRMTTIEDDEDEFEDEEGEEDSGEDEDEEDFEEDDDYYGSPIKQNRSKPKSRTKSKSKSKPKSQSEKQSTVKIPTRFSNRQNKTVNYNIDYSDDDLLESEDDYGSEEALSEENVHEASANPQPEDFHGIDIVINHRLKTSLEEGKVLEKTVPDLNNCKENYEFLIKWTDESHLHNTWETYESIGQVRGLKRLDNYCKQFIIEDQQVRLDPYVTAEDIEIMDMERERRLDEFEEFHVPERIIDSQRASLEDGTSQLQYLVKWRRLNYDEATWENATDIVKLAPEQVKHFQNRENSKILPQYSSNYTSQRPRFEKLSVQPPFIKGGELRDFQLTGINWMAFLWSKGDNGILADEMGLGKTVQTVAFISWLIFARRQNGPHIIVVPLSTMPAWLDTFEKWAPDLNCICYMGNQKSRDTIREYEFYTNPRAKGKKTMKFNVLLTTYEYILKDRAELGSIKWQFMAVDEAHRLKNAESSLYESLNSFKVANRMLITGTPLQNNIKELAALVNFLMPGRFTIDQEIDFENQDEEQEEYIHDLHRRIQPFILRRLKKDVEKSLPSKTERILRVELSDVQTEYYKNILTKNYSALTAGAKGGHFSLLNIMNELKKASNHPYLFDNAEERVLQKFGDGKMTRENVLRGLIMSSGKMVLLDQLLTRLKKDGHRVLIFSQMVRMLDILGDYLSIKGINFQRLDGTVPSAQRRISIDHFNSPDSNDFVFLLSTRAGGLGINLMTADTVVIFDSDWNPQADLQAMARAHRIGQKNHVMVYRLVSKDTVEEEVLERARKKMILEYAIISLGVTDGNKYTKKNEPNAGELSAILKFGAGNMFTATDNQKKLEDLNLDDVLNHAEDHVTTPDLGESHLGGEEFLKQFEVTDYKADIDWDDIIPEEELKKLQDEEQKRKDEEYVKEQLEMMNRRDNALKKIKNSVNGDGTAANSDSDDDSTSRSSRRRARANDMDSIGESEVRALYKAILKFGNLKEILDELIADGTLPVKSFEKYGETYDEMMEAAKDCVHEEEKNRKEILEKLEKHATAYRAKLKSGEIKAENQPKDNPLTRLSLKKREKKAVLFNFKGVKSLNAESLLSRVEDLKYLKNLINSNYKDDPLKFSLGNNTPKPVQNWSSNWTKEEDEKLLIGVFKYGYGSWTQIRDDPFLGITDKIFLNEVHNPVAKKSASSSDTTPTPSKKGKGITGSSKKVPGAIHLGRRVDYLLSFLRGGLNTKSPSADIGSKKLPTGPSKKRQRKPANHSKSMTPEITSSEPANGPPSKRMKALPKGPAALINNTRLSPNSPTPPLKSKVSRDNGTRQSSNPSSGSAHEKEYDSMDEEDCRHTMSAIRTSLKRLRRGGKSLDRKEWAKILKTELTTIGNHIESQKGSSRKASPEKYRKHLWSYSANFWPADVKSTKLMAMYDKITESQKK
Protein translocase subunit SecA (Escherichia coli (strain K12)), sequence (P10408 whole entry): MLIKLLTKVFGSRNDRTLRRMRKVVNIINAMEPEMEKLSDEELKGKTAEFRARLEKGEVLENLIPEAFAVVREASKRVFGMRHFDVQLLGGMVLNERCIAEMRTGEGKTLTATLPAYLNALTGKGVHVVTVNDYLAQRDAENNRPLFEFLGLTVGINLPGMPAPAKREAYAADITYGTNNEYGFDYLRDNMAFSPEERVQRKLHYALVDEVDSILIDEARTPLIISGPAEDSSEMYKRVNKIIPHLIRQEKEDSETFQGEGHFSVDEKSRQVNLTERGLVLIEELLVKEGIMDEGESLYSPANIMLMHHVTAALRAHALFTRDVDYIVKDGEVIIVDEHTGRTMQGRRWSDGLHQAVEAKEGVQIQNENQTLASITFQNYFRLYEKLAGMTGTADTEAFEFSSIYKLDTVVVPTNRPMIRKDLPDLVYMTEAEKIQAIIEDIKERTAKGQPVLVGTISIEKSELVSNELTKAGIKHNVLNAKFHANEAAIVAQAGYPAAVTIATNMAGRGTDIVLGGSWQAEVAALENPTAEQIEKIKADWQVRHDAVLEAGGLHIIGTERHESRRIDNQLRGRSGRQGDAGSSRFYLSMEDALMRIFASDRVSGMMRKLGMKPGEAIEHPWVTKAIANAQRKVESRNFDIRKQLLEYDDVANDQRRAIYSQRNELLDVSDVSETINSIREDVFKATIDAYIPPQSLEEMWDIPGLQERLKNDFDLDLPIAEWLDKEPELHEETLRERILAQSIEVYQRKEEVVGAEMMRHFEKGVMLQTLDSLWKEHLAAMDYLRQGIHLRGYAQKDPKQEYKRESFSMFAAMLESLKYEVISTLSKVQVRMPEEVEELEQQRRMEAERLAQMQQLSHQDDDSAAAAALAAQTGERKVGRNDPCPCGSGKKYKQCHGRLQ

For the compound `CCOc1ccc(CC(CNC(=O)c2occc2C)C(N)=O)cc1` (stereo unspecified), the Percent Effect is -5.57% in test [1]; 10.4% in [2]; -18.6% in [3]; -5.56% in [4]; -3.23% in test [5]; 1.47% in test [6]. Moreover, the Percent Effect is 3.64% in [7]; 9.64% in test [8]; 7.62% in test [9]; 11.8% in test [10]; -12.3% in [11].
Regarding `Cc1nnc(NC(=O)NCc2cc(F)cc(F)c2)s1`, the Percent Effect was -1.16% in test [1]; 21.1% in test [2]; -3.09% in [3]; -15.6% in test [4]; -9.43% in [5]; 5.75% in [6]. In addition, the Percent Effect in test [7] was 10.7%; in test [8], 13.5%; in [9] it was 4.43%; in test [10], 13.6%; in test [11], -3.4%.
Consider `CC(C)N1CCOCC2(CN(Cc3ccco3)CCO2)C1` (stereo unspecified), for which the Percent Effect was -0.00842% in [1]; -5.48% in test [2]; 2.81% in test [3]; 4.65% in [4]; -2.58% in test [5]; 2.4% in [6]. The Percent Effect turned out to be 13.8% in test [7]; 3.21% in test [8]; 2.08% in [9]; 8.64% in test [10]; 0.188% in test [11].
Consider `C[C@@H]1CN(C(=O)NC2CC2)C[C@]12CCN(c1ccsc1)C2=O`, for which the Percent Effect is -4.11% in [1]; 5.33% in test [2]; 8.07% in [3]; 0.822% in [4]; -4.13% in [5]; 2.1% in test [6]. In addition, the Percent Effect was 2.56% in test [7]; 8.5% in [8]; 4.25% in test [9]; 11.5% in test [10]; -3.74% in [11].
As for `Cc1nn(C)c(Cl)c1C1CCCN1C(=O)c1cc(Cl)c[nH]1` (stereo unspecified), the Percent Effect in [1] is -2.13%; in test [2], 2.7%; in [3] it was 0.443%; in test [4] it was 9.97%; in test [5] it was -1.79%; in [6], 2%. The Percent Effect was -1.62% in test [7]; 2.15% in test [8]; 7.39% in test [9]; 3.7% in test [10]; 2.56% in test [11].
Take `CN(Cc1ccc(F)cc1)C(=O)NCc1nnc2n1CCCCC2`: the Percent Effect is -8.45% in test [1]; 12.7% in [2]; -3.69% in test [3]; 5.52% in test [4]; 10.5% in test [5]; -6.08% in test [6]. In addition, the Percent Effect in test [7] was 7.62%; in test [8] it was 15.3%; in [9] it was 6.4%; in test [10], 13.9%; in test [11], -15%.
In the case of `O=C(NCCN1CCCCC1)c1nc(-c2ccc3cc[nH]c3c2)no1`, the Percent Effect is -1.02% in test [1]; 25.3% in test [2]; -7.25% in [3]; 3.61% in [4]; 4.71% in [5]; -4.75% in test [6]. Moreover, the Percent Effect in [7] is 20.5%; in test [8] it was -13.4%; in test [9], 4.23%; in test [10], 12.8%; in test [11], -6.27%.
As to `CC(C)(C)c1ncc(C(=O)NCCS(N)(=O)=O)s1`, the Percent Effect is -6.98% in test [1]; 2.63% in test [2]; -2.41% in test [3]; 7.37% in test [4]; 0.654% in test [5]; -2.88% in test [6]. Further, the Percent Effect in test [7] is -6.01%; in test [8], -5.3%; in test [9] it was 6.4%; in test [10], 11.1%; in test [11], 2.8%.
`C[C@H]1C[C@@H]2CCN(C(=O)c3cccn3C)C[C@H]2O1`: the Percent Effect in test [1] was -0.284%; in test [2] it was 10.8%; in [3], 2.27%; in [4] it was -5.58%; in test [5], -8.89%; in test [6] it was 6.69%. Also, the Percent Effect in test [7] is 17.5%; in [8] it was 3.63%; in [9], -1.08%; in test [10] it was 5.13%; in test [11], -0.358%.
For the compound `COCC(=O)NC1CC2(CCN(Cc3ccco3)CC2)c2ccccc21` (stereo unspecified), the Percent Effect in test [1] was -1.45%; in [2], 2.7%; in [3], -1.83%; in test [4], 3.44%; in test [5] it was -7.92%; in test [6], 2.23%. The Percent Effect was 24.2% in test [7]; 4.53% in test [8]; 2.16% in [9]; 5.13% in test [10]; -3.97% in [11].
Take `CCC(CNC(=O)c1cc(OC)ccc1Br)N1CCc2ccccc2C1` (stereo unspecified): the Percent Effect in test [1] was 0.461%; in test [2], 0%; in [3] it was 3.64%; in [4] it was 9.31%; in [5], -7.14%; in test [6] it was -4.29%. The Percent Effect in [7] was 20.3%; in test [8], 11.2%; in test [9] it was -0.529%; in [10], -2.44%; in [11], -4.45%.
